Sampled rows, rich in hits. Any-hit rate of the full collection: about 0.34%.
AID504770 = growth inhibitors of E. coli YBA685 in a screen for V. cholerae RctB (chromosome II replication) inhibitors; E. coli YBA685 rctB-dependent plasmid, OD600 growth, 3 h; hits give low values; z-score (no concentration beside the values); 130,000 compounds, 0.27% hits; in the data active = z-score below about -2, passing the limit was not always enough
CapD inh = blocks the Bacillus anthracis CapD enzyme | purified CapD enzyme, fluorescence intensity read-out; hits give low values | z-score (concentration not given with the values) | 140,000 compounds, 0.23% hits; in the data active = z-score mostly below about -2.9, no sharp cut-off; inactive = mostly above about -1.9
Of the large screens only hits and unclear results are named; the others gave an inactive call.

O=C1C=CC(=O)N1Cc1ccccc1	AID504770 -2.5 (no result: CapD inh)
O=C(O)c1ccc(N=NN2CCCC2)cc1	none
CCn1cc(C(=O)O)c(=O)c2cc(F)c(F)cc21	none
Cc1ccc2c(c1)n([O-])c1c([n+]2=O)CCCC1	none
COC(=O)C(C(=O)OC)c1nc2ccccc2nc1Cl	none (no result: CapD inh)
CC(=O)Nc1ccc(N=NN2CCCCC2)cc1	AID504770 -2.5 (no result: CapD inh)
CN(C)/C=C/C(=O)c1ccsc1	CapD inh -6.34
CC(NS(=O)(=O)c1cccc(Cl)c1)C(=O)N(C)C1CCN(C)CC1 (configuration not stated)	AID504770 -5.3 (no result: CapD inh)
N#Cc1c(-c2ccccc2)[nH]c(=S)[nH]c1=O	CapD inh -6.12
O=C(Cn1nnc2ccccc21)N1CCN(S(=O)(=O)Cc2ccccc2)CC1	none (no result: CapD inh)
O=C(CN1CCN(c2ncnc3scc(-c4ccc(Cl)cc4)c23)CC1)NC1CC1	AID504770 -4.9 (no result: CapD inh)
CSc1nc(NC(=O)C/C=N\OCc2ccc([N+](=O)[O-])cc2)nn1C	none (no result: AID504770)
COc1cccc(NC(=O)c2ccc(C)cc2)c1	none
CN(C(=O)C1(c2cccs2)CCOCC1)c1ccccc1	none (no result: CapD inh)
Cc1cc(C)cc(COn2c(-c3ccc(Cl)cc3)nc3ncccc32)c1	none (no result: AID504770)
Cc1ccc(/C=C2/SC(=O)N(CCC(=O)N3CCN(C)CC3)C2=O)cc1	none
O=C1NC(=S)S/C1=C\c1c(F)cccc1Cl	CapD inh -4.05 (no result: AID504770)
O=C1CC(NC(=O)N2CCn3cccc3C2c2ccccc2F)CN1c1ccccc1 (configuration not stated)	none (no result: CapD inh)
CC1=NN(c2ccc3c(S(=O)(=O)O)cc(S(=O)(=O)O)cc3c2)C(=O)C1	CapD inh -6 (no result: AID504770)
COc1ccc(CCn2c(=S)[nH]c3cc(C(=O)N4CCN(c5ccccc5)CC4)ccc3c2=O)cc1OC	none (no result: AID504770)
O=C1CCCC2=C1C(c1cccs1)Nc1ccccc1N2 (configuration not stated)	CapD inh -3.55
O=C(c1ccc(N2CCc3ccccc32)s1)N1CCCCCC1	none
Cc1ccc(-n2c(N)c(C#N)c3nc4ccccc4nc32)c(C)c1	none
O=C(c1ccc(Cl)cc1)N1CCSC1=S	CapD inh -3.52
COc1ccc(C2(c3ccccc3C)C=Cc3c(ccc4ccc(OC(=O)C(C)C)cc34)O2)cc1 (configuration not stated)	none (no result: AID504770)
CCn1cc(C(=O)NC)c(=O)c2ccc(C)nc21	none (no result: CapD inh)
CCCN1C/C(=C/c2ccsc2)C(=O)/C(=C/c2ccsc2)C1	CapD inh -4.72
CCOc1cc2c(cc1OCC)C1C(C(=O)NCCOC)c3ccccc3C(=O)N1CC2 (configuration not stated)	none
N=C1/C(=C\c2ccc(-c3cccc(C(=O)O)c3)o2)C(=O)N=C2SC(N3CCCCC3)=NN12	CapD inh -3.81
Cc1ccc(CN(C)C(=O)COc2ccccc2C#N)o1	none (no result: CapD inh)
COC(=O)C1C(=O)C2=C(CC1C)Nc1ccccc1NC2c1ccccc1C (configuration not stated)	CapD inh -4.02
CCCCN(C)S(=O)(=O)c1csc(C(N)=O)c1	none
COc1cc(OC)cc(C2SC(N)=C(C#N)C(N)=C2C#N)c1 (configuration not stated)	none
COc1ccc(OC)c(-n2c(N)c(C#N)c3nc4ccccc4nc32)c1	AID504770 -2.1 (no result: CapD inh)
OCN1CCCC1	none
O=C(O)C1SCCN1C(=O)c1ccc(Cl)cc1 (configuration not stated)	none
COCC(=O)Nc1ccc(-c2cn3cccnc3n2)cc1	none
CCOC(=O)CC(=O)c1c[nH]c2ccccc12	AID504770 -2.2
CCCCNc1ncc2c(n1)CC(c1ccccc1)CC2=O (configuration not stated)	none
CCOc1ccc(N2CC(C(=O)Oc3ccc4c(C)cc(=O)oc4c3)CC2=O)cc1 (configuration not stated)	none (no result: CapD inh)
N#CC1=C(N)Oc2ccc(Br)cc2C1C(C#N)C#N (configuration not stated)	none (no result: AID504770)
COc1ccc(CCNC(=O)Cn2cnc3c(cnn3-c3ccccc3)c2=O)cc1OC	AID504770 -3.6
O=C1CC(n2nnnc2-c2ccccc2)C2COC1O2 (configuration not stated)	none
CCOC(=O)CN1CCN(c2ccc(F)cc2)CC1	none (no result: CapD inh)
O=C1CN(C(=O)OCc2ccccc2)C(c2ccccc2)=C2C=C(Br)C=CC2N1 (configuration not stated)	none (no result: AID504770)
O=C(Nc1scc(-c2cccs2)c1C(=O)O)c1ccc(F)cc1	none
CC(=O)Nc1nc2ccccc2nc1Cl	CapD inh -7.65
NC(=NCCCCCCN=C(N)/N=C(\N)Nc1ccc(Cl)cc1)/N=C(\N)Nc1ccc(Cl)cc1	AID504770 -5
Cc1ccc(NC2OC(CO)C(O)C2O)cc1C (configuration not stated)	none
CCCCn1c(CNC(=O)COc2ccccc2)nnc1SC(C)C(=O)Nc1sc2c(c1C(=O)OCC)CCCCC2 (configuration not stated)	none (no result: AID504770)
O=C(CN1C(=O)/C(=C2\SC(=S)N(C3CCS(=O)(=O)C3)C2=O)c2ccccc21)Nc1cccc(Cl)c1 (configuration not stated)	none (no result: AID504770)
COc1cc(C=C(C#N)C#N)ccc1O	CapD inh -4.3
COc1ccc(-c2c(C#N)c(N)nc(OC)c2C#N)cc1	none (no result: CapD inh)
COc1ccc(Cc2nc3c4c(-c5ccccc5)c(-c5ccccc5)oc4ncn3n2)cc1OC	none (no result: AID504770)
CCOC(=O)N1CCC(=NNC(=S)Nc2c(C)cccc2C)CC1	none (no result: CapD inh)
NC(=O)N1C(=O)C=CC1=O	AID504770 -8.5 (no result: CapD inh)
O=C(O)CN1C(=O)/C(=C\c2cc([N+](=O)[O-])ccc2Cl)SC1=S	none (no result: AID504770)
CC1=C(CC(=O)N2CCC(NC(=O)OC(C)(C)C)C2)c2cc(F)ccc2/C1=C\c1ccc(S(C)=O)cc1 (configuration not stated)	none (no result: AID504770)
O=[N+]([O-])/C=C/c1c(F)cccc1Cl	none (no result: AID504770)
CC(=O)N1CCN(C(=O)c2ccc(S(=O)(=O)N3CCCc4ccccc43)cc2)CC1	none (no result: CapD inh)
CCOc1cc(/C=C2/SC(=S)N(CC(=O)O)C2=O)ccc1OCc1ccccc1	none (no result: AID504770)
CN1C(=O)/C(=C\c2ccccc2)Sc2ccc(C(=O)NCc3cccs3)cc21	CapD inh -6.91
CCOC(=O)Cc1c[nH]c2ccccc12	none
O=S1(=O)CCC(n2nnnc2-c2ccccc2)C1 (configuration not stated)	AID504770 -2.75
COC(=O)C1=NNC2C(=O)N(c3cc(C)cc(C)c3)C(=O)C12 (configuration not stated)	none (no result: CapD inh)
Cc1nn(CCCC#N)c(=O)c2cc3sccc3n12	none (no result: CapD inh)
Cc1ccc(C(=O)/C=C/N(C)C)cn1	none
COc1ccc(CNC(=O)CSC(C)(C)C)cc1OC	AID504770 -4.55 (no result: CapD inh)
CC1=NN(c2ccc(N)cc2)C(=O)C1	none (no result: CapD inh)
Cc1ccc(CN2C(=O)C=CC2=O)cc1	none
O=C1CCC(=O)N1C1CCCCC1	none
CC1CC(C)CN(C(=O)COC(=O)c2ccc(O)cc2)C1 (configuration not stated)	none (no result: CapD inh)
COc1ccc(CNC(=O)CCC2CCCC2)cc1OC	none (no result: CapD inh)
Cc1ccc(-c2csc(-c3ccno3)n2)c(C)c1	none
COC(=O)Cn1cnc2c(cnn2-c2ccccc2)c1=O	none
CCOC(=O)c1[nH]c2cc3[n+](c(CC(C)C)c2c1C)C(C)C(C)=C3C (configuration not stated)	none (no result: AID504770)
COc1cc(/C=N/N=C(N)N)ccc1OC(=O)c1ccc(C)cc1	AID504770 -9.55
N#Cc1ccc(-c2ccc(Cl)c(Cl)c2)nc1Sc1ccc(F)cc1	none (no result: AID504770)
Cc1cccc2nc(CSC(=S)NCc3cccnc3)cn12	AID504770 -3.7

Source: PubChem
